L3MBTL1 inh = L3MBTL1 (human) inhibition; Q9Y468; AlphaScreen L3MBTL1–H3K9me1 peptide binding; Potency, µM (highest dose often 57.1 µM), without a hit: at the top dose activity, negative = inhibition, actives largely listed as inhibitors; 230,000 compounds, 0.66% hits; also: % is scaled to controls: 0 for no effect and ±100 for the full control effect; nearly all actives have a fitted effect of over 60% in size
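L3MBTL1 50 nM + b-AHA-H3(1-15)K9me1 75 nM, 30 min RT; compound added, 30 min RT; streptavidin donor/Ni-chelate acceptor beads 10 ug/mL each final, 30 min RT dark; AlphaScreen read.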
Sfp inh = inhibitors of Bacillus subtilis Sfp phosphopantetheinyl transferase | 310,000 compounds, 3.5% hits | Potency, µM, for inactives: largest response in the series, negative = inhibition, usual class: inhibitors | Biochemical Sfp PPTase activity, qHTS;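 also: the enzyme is Sfp with the accession as filed and its product quenches rhodamine fluorescence; 0% = enzyme reaction without inhibitor and -100% = no enzyme wells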
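Step 1, compound plus 15 nM Sfp-PPTase, 15 min, room temperature. Step 2, add rhodamine-CoA (5 uM) and BHQ-2-YbbR (12.5 uM). Step 3, read 525/598 nm fluorescence at 0 and 30 min.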
HP1b chromo inh = inhibitors of HP1-beta chromodomain binding to methylated histone tails. Potency, µM (top dose mostly 114 µM), for inactives: at the highest dose activity change, negative = inhibition, actives largely listed as inhibitors. AlphaScreen HP1-beta / biotin-H3K9me3 peptide binding. 390,000 compounds, 0.56% hits; also: nearly all actives have a fitted effect of over 70% in size
Target sequence (P83916 whole entry, looked up): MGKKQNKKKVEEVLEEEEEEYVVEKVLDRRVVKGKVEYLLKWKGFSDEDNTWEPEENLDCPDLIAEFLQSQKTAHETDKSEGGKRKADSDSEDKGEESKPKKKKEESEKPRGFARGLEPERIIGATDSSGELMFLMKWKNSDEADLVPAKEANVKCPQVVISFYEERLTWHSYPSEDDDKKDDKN
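Compound inhibition of the preformed complex between 50 nM HP1-beta and 50 nM biotinylated H3K9me3 peptide was read by AlphaScreen. Buffer was PBS pH 7.4 with 0.01% Tween-20. Incubations ran 30 min at room temperature, with 10 ug/mL donor/acceptor beads.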
G9a inh = inhibitors of human histone lysine methyltransferase G9a. Q96KQ7. AID 504332. 350,000 compounds, 8.8% hits. Potency, µM (series often up to 102 µM), inactives show top-dose activity, negative = inhibition, actives largely listed as inhibitors. G9a H3K9 monomethylation, AlphaScreen, 2 h; also: % is scaled to controls: 0 for no effect and ±100 for the full control effect; nearly all actives have a fitted effect of over 75% in size
Target sequence (Q96KQ7 913-1193 limits assumed): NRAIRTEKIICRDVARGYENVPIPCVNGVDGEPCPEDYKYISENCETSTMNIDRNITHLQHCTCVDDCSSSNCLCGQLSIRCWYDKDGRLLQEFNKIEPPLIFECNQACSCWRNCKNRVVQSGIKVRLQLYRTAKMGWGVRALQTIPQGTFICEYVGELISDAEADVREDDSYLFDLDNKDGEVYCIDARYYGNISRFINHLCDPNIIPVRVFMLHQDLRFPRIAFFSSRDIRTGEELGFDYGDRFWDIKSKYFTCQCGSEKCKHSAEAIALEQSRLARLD
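AlphaScreen detection with an anti-monomethyl H3K9 antibody quantified product after a 2 h room-temperature reaction containing 500 nM biotinylated H3K9 peptide, 20 µM SAM and 20 nM enzyme, which had been preincubated 15 min with compound.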
BAZ2B block = inhibitors of human BAZ2B bromodomain; 360,000 compounds, 4.4% hits; AID 504333; Potency, µM (highest dose often 114 µM), inactives show top-dose activity change, negative = inhibition, usual class: inhibitors; AlphaScreen BAZ2B-H3K14Ac peptide displacement; Q9UIF8; also: % is scaled to controls: 0 for no effect and ±100 for the full control effect; nearly all actives have a fitted effect of over 60% in size
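Protein-peptide AlphaScreen: BAZ2B 50 nM, b-H3K14Ac 50 nM, 1x PBS pH 7.4 + 0.01% Tween-20. Preincubation 30 min RT; cpd 30 min RT (top 110 uM); beads 20 min RT, light-protected.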
JMJD2A Tudor inh = inhibitors of human JMJD2A Tudor domain; O75164; AlphaScreen JMJD2A-Tudor / H3K4me3 peptide binding; Potency, µM (top dose mostly 114 µM), without a hit: at the highest dose activity change, negative = inhibition, hits mostly inhibitors; 390,000 compounds, 4.4% hits; AID 504339; also: % is scaled to controls: 0 for no effect and ±100 for the full control effect; nearly all actives have a fitted effect of over 50% in size
An asterisk follows results filed as active; ? = inconclusive; . = no result shown; [ ] = another dose, or the depositor's remark. Most compounds without a hit are left out; they make up all but 12% or so of the library. Calls follow the shape of the dose curve; as a rule, active = well fitted curve in the direction sought with a large enough effect; inconclusive = small, poorly fitted or top-dose-only effect, or another doubt; inactive = no such curve, though single readings can be large; an effect the other way counts as inactive or inconclusive. Potency is read from the fitted curve at half-maximal effect.

SMILES	L3MBTL1 inh	Sfp inh	HP1b chromo inh	G9a inh	BAZ2B block	JMJD2A Tudor inh
O=C(NCc1ccccc1)N1CCN(c2ccc(F)cc2)CC1	-10%	-3%	?	0%[59 µM]	-1%	-31%[11.4 µM]
C[C@@H]1NC(=O)c2cc([N+](=O)[O-])cc(I)c2NCC[C@@H](C(N)=O)NC(=O)[C@H](CC(N)=O)NC1=O	2%	-1%	23%	22µM*	-33%	-31%
O=C(C1=C(O)C(=O)N(CCN2CCOCC2)C1c1ccc(F)cc1)c1cccs1 (stereo not given)	10%	3%	35%	71µM*	10%	-9%
CCOc1ccccc1NC(=O)Cn1c(=O)n(CC(=O)NCc2ccccc2Cl)c(=O)c2sccc21	.	.	37%	0%[59 µM]	5%	6%
CN1CCN(C(c2ccccn2)c2cc(Cl)c3cccnc3c2O)CC1 (stereo not given)	14µM*	32µM*	11µM*	?	11µM*	18µM*
COc1cc2c(cc1OC)CN(C(C)C(=O)N1CCc3ccccc31)CC2 (stereo not given)	.	?	6%	?	56µM*	-16%
CCc1sc(C(=O)Nc2ncccc2O)cc1C	.	?	25%	35µM*	50µM*	-22%
C#CCOCCOCCOCCNc1nc(N2CCN(C(=O)[C@H]([C@@H](C)CC)n3cc([C@@H](N)CC(C)C)nn3)CC2)nc(N2CCN(C(=O)[C@H](Cc3cc4ccccc4[nH]3)n3cc([C@@H](N)CC(C)C)nn3)CC2)n1	.	-9%	.	?	56µM*	.
COc1ccc(/C=N/Nc2nccnc2Cl)c(OC)c1	3%	?	-6%	.	?	-6%[11.4 µM]
COc1ccc(/C=C2\Sc3ccc(C(=O)N4CCOCC4)cc3N(C)C2=O)cc1	.	4%	-5%	-23%	-32%	56µM*
COc1ccc(Cn2c(=O)[nH]c3cc(C(=O)N4CCN(c5cccc(OC)c5)CC4)ccc3c2=O)cc1	.	.	27%	3%[59 µM]	4%	-2%
O=C(Nc1ccc(Br)cn1)c1ccc2ccccc2c1	-3%[2.29 µM]	9%	22%	-13%[0.501 µM]	9%	0%
CCCCCOc1ccc2oc(=O)c3c(c2c1)CCCN3C(=O)CN1CCCC(C(=O)OCC)C1 (stereo not given)	.	?	23%	-26%	-17%	-17%
CCn1c(Sc2ccc([N+](=O)[O-])cn2)nnc1-c1ccco1	8%	16%	36%	1%[0.501 µM]	2%	25µM*
COc1ccc2nc3oc(C(=O)N4CCN(c5cccc(Cl)c5)CC4)cc3cc2c1	?	11µM*	16%	?	-17%	5%
COc1cccc2c(=S)c(CCC(C)=O)c(C)[nH]c12	45%	-3%	?	1.6µM*	-8%	10µM*
COc1ccccc1-n1c(-c2cn(C)nc2C)n[nH]c1=S	-5%	56µM*	15%	7.1µM*	-1%	22µM*
COc1ccc2[nH]c(C)c(CCNC(=S)Nc3ccccc3OC)c2c1	.	-2%	1%	56µM*	.	?
COc1ccc(/C(O)=C2/C(=O)C(=O)N(c3ncccn3)C2c2ccc(C(C)(C)C)cc2)cc1 (stereo not given)	.	5%	.	?	-6%	.
CCCS(=O)(=O)N1CC(=O)N(c2cc(C)cc(C)c2)C(C)(C(=O)NC2CCCCCC2)C1 (stereo not given)	.	.	-6%	0%[59 µM]	3%	-20%
O=C(c1cc2cc(F)ccc2[nH]1)N1CCN(C(=O)c2ccco2)CC1	.	?	-3%[57 µM]	.	-31%	-30%
CC(C)(C)C(=O)c1sc(Nc2ccccc2)nc1N	-17%	?	?	25µM*	50µM*	56µM*
COc1nccnc1NS(=O)(=O)c1ccc(NCc2cc(Br)ccc2O)cc1	.	19%	?	45µM*	?	-36%
Cc1cccc(C2c3[nH]c4ccccc4c3CCN2Cc2cccn2-c2ncccn2)c1 (stereo not given)	-17%	-25%	?	.	32µM*	50µM*
CC1(C)CC(=O)C(C(C2=C(O)CC(C)(C)CC2=O)c2ccc(O)c([N+](=O)[O-])c2)=C(O)C1	-6%	20µM*	20%	35µM*	-32%	-8%
SMILES	L3MBTL1 inh	Sfp inh	HP1b chromo inh	G9a inh	BAZ2B block	JMJD2A Tudor inh
Cc1c(/C(O)=C2\C(=O)C(=O)N(CCCN(C)C)C2c2ccccc2)cnn1-c1ccccc1 (stereo not given)	8%	11%	33%	-4%[59 µM]	-21%	-22%
O=C(/C=C/c1ccco1)NC(=S)Nc1ccccc1N1CCOCC1	-12%	-1%	-24%	?	?	?
COc1cc(S(=O)(=O)N(Cc2cccnc2)Cc2cccc(OC)c2OC)ccc1-n1cnnn1	.	-19%	16%	18µM*	79µM*	1%
O=C(CCCn1c(=S)[nH]c2ccsc2c1=O)Nc1ccc2c(c1)OCCO2	-1%	?	9%	3.5µM*	-11%	-30%
CCOC(=O)c1c(NC(=O)COc2ccc(C(C)(C)C)cc2)sc2c1CCCC2	.	.	8%	?	-15%	-20%
CC(C)Sc1nc2sccc2c(=O)n1-c1ccccc1	.	-20%	25%	40µM*	-13%	-3%
CC1=NN(c2ccc(Cl)cc2)C(=O)C1	-9%	16%	16%	-4%	-33%	-24%
CN(C(=O)CSc1ncccc1C(=O)O)c1ccccc1	-1%	2%	25%	28%[12.7 µM]	1%	-16%
Cn1c(N)c(C(=O)CN2CCc3ccccc3C2)c(=O)n(C)c1=O	-1%	21%	31%	8.9µM*	-12%	3%
CC(C)=CCC/C(C)=C/CO/N=C1/C[C@@H](O)[C@@H](O)[C@@H]2[C@@H]3C(=O)N(Cc4ccc5c(c4)OCO5)C(=O)[C@H]3CC[C@H]12	.	17%	.	.	.	.
COc1ccc(OC)c(C2=Nn3c(nnc3-c3ccccc3OC)SC2)c1	.	-8%	.	.	.	-15%
Cc1c(NC(=O)c2ccco2)cccc1-c1nc2cccnc2s1	-18%	?	22%	14µM*	4%	?
Cc1ccsc1/C=N/n1c(-c2ccccn2)n[nH]c1=S	32µM*	?	32%	2.2µM*	8.9µM*	3.2µM*
O=C(O)c1ccc(/C=C2\SC(=S)N(NC(=O)c3ccccc3[N+](=O)[O-])C2=O)cc1	.	-23%	16%	?	-3%	-19%
O=C(CC1C=CCC1)Nc1ccccc1 (stereo not given)	.	.	-8%	.	.	-10%
O=C(NCCc1ccccn1)C(F)(F)C(F)(F)C(F)(F)C(F)(F)C(F)(F)C(F)F	31%	-9%	10%	?	15%	50µM*
CCC(C)Oc1ccc(/C=C/c2[nH]c(=O)[nH]c(=O)c2[N+](=O)[O-])cc1OC (stereo not given)	.	1%	11%	?	?	-20%
Cc1cc(/C=N/n2cnnc2)c(C)n1-c1ccc(OCc2ccc(Cl)cc2Cl)cc1	.	35µM*	?	16%[12.7 µM]	40µM*	56µM*
Cc1ccc(S(=O)(=O)n2[nH]c(=O)c(CCO)c2C)cc1	4%	16%	36%	?	9%	-16%
COC(=O)c1cc2oc(C)cc2n1Cc1ccc(Cl)cc1	.	.	43%	-30%[59 µM]	?	-6%
CCCCn1c(Cc2ccccc2)n[nH]c1=S	-2%	?	?	13µM*	-3%	4µM*
